According to PubChem BioAssay (NCATS):
Inconclusive results are not listed. A call without a number means that no potency is given here. Active and inactive are the calls of the source. Calls come from the whole dose curve; as a rule, active = well fitted inhibition curve with a large enough effect; inconclusive = small, poorly fitted or top-dose-only effect; inactive = flat fitted curve, though single readings scatter.
Potency is the fitted concentration of half-maximal effect.

What follows are compounds tested on HB3 (assay: qHTS profiling for inhibitors of Plasmodium falciparum proliferation (AID 504749; note: nearly all actives have a fitted effect of over 60% in size)). Conditions: P. falciparum in erythrocytes, SYBR Green DNA, 72 h; series mostly up to 28.7 µM.
Procedure, shortened: (§1)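 Each compound contacts P. falciparum-infected red blood cells for 72 h at 37 C; lysis buffer (Tris, EDTA, saponin, Triton X, SYBR Green I) is added and fluorescence measured next morning; values normalized to controls.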
NCCS(=O)(=O)O was tested, and the Potency was “inactive”. With CC(C)Cc1ccc(C(C)C(=O)O)cc1 (stereo not drawn) the Potency was “inactive”. In the case of CN(C)CCCN1c2ccccc2CCc2ccc(Cl)cc21, the Potency is reported as “inactive”. For CC(C)NCC(O)c1ccc(O)c(O)c1 (stereo not drawn), the Potency was “inactive”. For NC(=O)OCC(COC(N)=O)c1ccccc1, the Potency was “inactive”. N[C@@H](Cc1c[nH]c2ccc(O)cc12)C(=O)O was tested, and the Potency was “inactive”. Cc1cnc(C(=O)NCCc2ccc(S(=O)(=O)NC(=O)NC3CCCCC3)cc2)cn1 was tested, and the Potency was “inactive”. For CCOC(=O)C(C)(C)Oc1ccc(Cl)cc1, the Potency was “inactive”. With CS(=O)(=O)Nc1ccc([N+](=O)[O-])cc1Oc1ccccc1 the Potency was “inactive”. In the case of CC(C)(C)C(=O)Oc1ccc(S(=O)(=O)Nc2ccccc2C(=O)NCC(=O)O)cc1, the Potency is reported as “inactive”. For C[C@](N)(Cc1ccc(O)c(O)c1)C(=O)O, the Potency was “inactive”. In the case of Clc1ccc2nsnc2c1NC1=NCCN1, the Potency is reported as “inactive”. Cn1cnc2c1c(=O)[nH]c(=O)n2C was tested, and the Potency was “inactive”. In the case of CC(C)C(=O)Nc1ccc([N+](=O)[O-])c(C(F)(F)F)c1, the Potency is reported as “inactive”. COc1ccccc1OCC(O)CN1CCN(CC(=O)Nc2c(C)cccc2C)CC1 (stereo not drawn) was tested, and the Potency was “inactive”. In the case of COc1ccc2[nH]cc(CCNC(C)=O)c2c1, the Potency is reported as “inactive”. For Cn1c(=O)c2c(ncn2C)n(C)c1=O, the Potency was “inactive”. COC(=O)Nc1nc2ccc(C(=O)c3cccs3)cc2[nH]1 was tested, and the Potency was “inactive”. With Clc1ccccc1C(c1ccccc1)(c1ccccc1)n1ccnc1 the Potency was 501 nM (active). With Nc1nc2c(ncn2COC(CO)CO)c(=O)[nH]1 the Potency was “inactive”. NCCCCCC(=O)O was tested, and the Potency was “inactive”. With CC12CC3CC(C)(C1)CC(N)(C3)C2 the Potency was “inactive”. With Cc1cc(C(C)(C)C)c(O)c(C)c1CC1=NCCN1 the Potency was “inactive”. With Nc1nnc(-c2cccc(Cl)c2Cl)c(N)n1 the Potency was “inactive”. With CCOC(=O)c1ncn2c1CN(C)C(=O)c1cc(F)ccc1-2 the Potency was “inactive”. CN(C)c1nc(N(C)C)nc(N(C)C)n1 was tested, and the Potency was “inactive”. With NS(=O)(=O)c1cc2c(cc1Cl)NCNS2(=O)=O the Potency was “inactive”. In the case of CN1CCN2c3ccccc3Cc3ccccc3C2C1 (stereo not drawn), the Potency is reported as “inactive”. In the case of Cc1cn([C@H]2C[C@H](N=[N+]=[N-])[C@@H](CO)O2)c(=O)[nH]c1=O, the Potency is reported as “inactive”. CN(C)C(=N)N=C(N)N was tested, and the Potency was “inactive”. CC[N+](CC)(CC)CCOc1cccc(OCC[N+](CC)(CC)CC)c1OCC[N+](CC)(CC)CC was tested, and the Potency was “inactive”. Cc1ccc(C(=O)Nc2ccc(S(=O)(=O)O)c3cc(S(=O)(=O)O)cc(S(=O)(=O)O)c23)cc1NC(=O)c1cccc(NC(=O)Nc2cccc(C(=O)Nc3cc(C(=O)Nc4ccc(S(=O)(=O)O)c5cc(S(=O)(=O)O)cc(S(=O)(=O)O)c45)ccc3C)c2)c1 was tested, and the Potency was “inactive”. With NC(=O)NO the Potency was “inactive”. With CN1C(C(=O)Nc2ccccn2)=C(O)c2ccccc2S1(=O)=O the Potency was “inactive”. COc1cc2c(c(OC)c1OC)-c1ccc(OC)c(=O)cc1[C@@H](NC(C)=O)CC2 was tested, and the Potency was “inactive”. For Cc1cn([C@H]2C=C[C@@H](CO)O2)c(=O)[nH]c1=O, the Potency was “inactive”. With CS(=O)(=O)CCNCc1ccc(-c2ccc3ncnc(Nc4ccc(OCc5cccc(F)c5)c(Cl)c4)c3c2)o1 the Potency was “inactive”. For CCCNCC(O)COc1ccccc1C(=O)CCc1ccccc1 (stereo not drawn), the Potency was 2000 nM (active). In the case of CC(=O)OCC(CCn1cnc2cnc(N)nc21)COC(C)=O, the Potency is reported as “inactive”.

Each compound was assayed on ICS in the same assay as above. Conditions: P. falciparum in erythrocytes, SYBR Green DNA, 72 h; series mostly up to 28.7 µM.
Procedure, shortened: as §1
With NCCS(=O)(=O)O the Potency was “inactive”. CC(C)Cc1ccc(C(C)C(=O)O)cc1 (stereo not drawn) was tested, and the Potency was “inactive”. With CN(C)CCCN1c2ccccc2CCc2ccc(Cl)cc21 the Potency was 10000 nM (active). For CC(C)NCC(O)c1ccc(O)c(O)c1 (stereo not drawn), the Potency was “inactive”. With NC(=O)OCC(COC(N)=O)c1ccccc1 the Potency was “inactive”. In the case of N[C@@H](Cc1c[nH]c2ccc(O)cc12)C(=O)O, the Potency is reported as “inactive”. With Cc1cnc(C(=O)NCCc2ccc(S(=O)(=O)NC(=O)NC3CCCCC3)cc2)cn1 the Potency was “inactive”. CCOC(=O)C(C)(C)Oc1ccc(Cl)cc1 was tested, and the Potency was “inactive”. With CS(=O)(=O)Nc1ccc([N+](=O)[O-])cc1Oc1ccccc1 the Potency was “inactive”. With CC(C)(C)C(=O)Oc1ccc(S(=O)(=O)Nc2ccccc2C(=O)NCC(=O)O)cc1 the Potency was “inactive”. C[C@](N)(Cc1ccc(O)c(O)c1)C(=O)O was tested, and the Potency was “inactive”. In the case of Clc1ccc2nsnc2c1NC1=NCCN1, the Potency is reported as “inactive”. Cn1cnc2c1c(=O)[nH]c(=O)n2C was tested, and the Potency was “inactive”. CC(C)C(=O)Nc1ccc([N+](=O)[O-])c(C(F)(F)F)c1 was tested, and the Potency was “inactive”. COc1ccccc1OCC(O)CN1CCN(CC(=O)Nc2c(C)cccc2C)CC1 (stereo not drawn) was tested, and the Potency was “inactive”. In the case of COc1ccc2[nH]cc(CCNC(C)=O)c2c1, the Potency is reported as “inactive”. With Cn1c(=O)c2c(ncn2C)n(C)c1=O the Potency was “inactive”. With COC(=O)Nc1nc2ccc(C(=O)c3cccs3)cc2[nH]1 the Potency was “inactive”. Clc1ccccc1C(c1ccccc1)(c1ccccc1)n1ccnc1 was tested, and the Potency was 126 nM (active). In the case of Nc1nc2c(ncn2COC(CO)CO)c(=O)[nH]1, the Potency is reported as “inactive”. In the case of NCCCCCC(=O)O, the Potency is reported as “inactive”. In the case of CC12CC3CC(C)(C1)CC(N)(C3)C2, the Potency is reported as “inactive”. Cc1cc(C(C)(C)C)c(O)c(C)c1CC1=NCCN1 was tested, and the Potency was “inactive”. With Nc1nnc(-c2cccc(Cl)c2Cl)c(N)n1 the Potency was “inactive”. For CCOC(=O)c1ncn2c1CN(C)C(=O)c1cc(F)ccc1-2, the Potency was “inactive”. With CN(C)c1nc(N(C)C)nc(N(C)C)n1 the Potency was “inactive”. For NS(=O)(=O)c1cc2c(cc1Cl)NCNS2(=O)=O, the Potency was “inactive”. With CN1CCN2c3ccccc3Cc3ccccc3C2C1 (stereo not drawn) the Potency was “inactive”. With Cc1cn([C@H]2C[C@H](N=[N+]=[N-])[C@@H](CO)O2)c(=O)[nH]c1=O the Potency was “inactive”. CN(C)C(=N)N=C(N)N was tested, and the Potency was “inactive”. In the case of CC[N+](CC)(CC)CCOc1cccc(OCC[N+](CC)(CC)CC)c1OCC[N+](CC)(CC)CC, the Potency is reported as “inactive”. For Cc1ccc(C(=O)Nc2ccc(S(=O)(=O)O)c3cc(S(=O)(=O)O)cc(S(=O)(=O)O)c23)cc1NC(=O)c1cccc(NC(=O)Nc2cccc(C(=O)Nc3cc(C(=O)Nc4ccc(S(=O)(=O)O)c5cc(S(=O)(=O)O)cc(S(=O)(=O)O)c45)ccc3C)c2)c1, the Potency was “inactive”. For NC(=O)NO, the Potency was “inactive”. In the case of CN1C(C(=O)Nc2ccccn2)=C(O)c2ccccc2S1(=O)=O, the Potency is reported as “inactive”. COc1cc2c(c(OC)c1OC)-c1ccc(OC)c(=O)cc1[C@@H](NC(C)=O)CC2 was tested, and the Potency was “inactive”. With Cc1cn([C@H]2C=C[C@@H](CO)O2)c(=O)[nH]c1=O the Potency was “inactive”. For CS(=O)(=O)CCNCc1ccc(-c2ccc3ncnc(Nc4ccc(OCc5cccc(F)c5)c(Cl)c4)c3c2)o1, the Potency was “inactive”. For CCCNCC(O)COc1ccccc1C(=O)CCc1ccccc1 (stereo not drawn), the Potency was 251 nM (active). CC(=O)OCC(CCn1cnc2cnc(N)nc21)COC(C)=O was tested, and the Potency was “inactive”.
